# ChEMBL document CHEMBL3988442, “University of Dundee, Small-Polar-MMV Screening Library” (2021)
# Among all 48,000 compounds or so, about 13,000 (27%) showed an effect of 50% or more. This is one part of the list.
# System: Wolbachia pipientis
# Test: Anti-Wolbachia Cell-Based Screen
# Format: functional
# Design: scale not given: in the data most compounds retested in dose-response had high values
# Details: 5 µM
row,SMILES,Percent Effect
1,COCCO[C@H]1CCN(C(=O)c2ccno2)[C@H]1Cc1ccncc1.O=C(O)C(F)(F)F,-8.897%
2,CC(C)(C)c1nnc2n1C(C(=O)N1CCOCC1)CC2 (stereo not given),111.9%
3,COCCN1CCN(CC(=O)N(C)Cc2ccsc2)CC1,-3.337%
4,CCOC(=O)[C@]12CCCN(Cc3cccs3)C[C@H]1CN(C(C)C)C2.O=C(O)C(F)(F)F.O=C(O)C(F)(F)F,108.6%
5,CCCc1cc(C(=O)N2C[C@@H](C)[C@](O)(C3CCC3)C2)[nH]n1,-1.382%
6,O=C(O)C(F)(F)F.O=C(O)C(F)(F)F.O=C(O)c1c(-c2ccncc2)ncc2c1CCN(CC1CCOC1)C2 (stereo not given),92.6%
7,Cn1cc(NC(=O)c2ccccn2)cc(Br)c1=O,3.766%
8,CC(C)c1ccc(C(O)CN2CCN(Cc3nccn3C)CC2)cc1 (stereo not given),94.53%
9,O=C1CO[C@@H]2CN(S(=O)(=O)c3ccccc3)C[C@H]2N1CC1CC1,-2.601%
10,Cc1nc(O)cc(CCNC(=O)c2ccc(CN3CCCCC3)cc2)n1,2.411%
11,Cc1cc(CN2CCC(CNC(=O)c3ccc4[nH]cnc4c3)C2)[nH]n1 (stereo not given),4.896%
12,CCOC(CC)C(=O)NCc1ccnc(Oc2ccc(F)cc2)c1 (stereo not given),-12.82%
13,O=C(CCC1CC1)N1C[C@@H](CN2CCCC2)[C@@H](CO)C1,-10.86%
14,COc1cc(CNCCC(N)=O)c2c(c1)CC(C)O2 (stereo not given),0.4704%
15,CC(C)N1CCC(N2CCC(C(=O)N(C)C)CC2)CC1.O=C(O)C(F)(F)F.O=C(O)C(F)(F)F,105.3%
16,O=C1N(Cc2ccc(F)cc2)CCCC12CCN(C1CCSCC1)C2 (stereo not given),-0.8017%
17,O=C(NCc1ccco1)C1CCCN1Cc1nc(-c2ccco2)no1 (stereo not given),-1.216%
18,Cc1ccc(CNC(=O)NC2CCCN(c3ncccn3)C2)n1C (stereo not given),7.079%
19,CC(C)c1ccc(-n2ncc(C(=O)N(C)C3CCN(C)CC3)c2N)cc1,117%
20,O=C1NC2(CCN(Cc3cccnc3)CC2)CC1c1ccncc1 (stereo not given),-17.77%
21,COCCc1noc(CNC2CCSC2)n1 (stereo not given),7.087%
22,CC(NC(=O)Nc1cnn(CC(N)=O)c1)c1ccc(Cl)s1 (stereo not given),9.25%
23,Clc1ccc2cccnc2c1CN1CCCC(Cn2cncn2)C1 (stereo not given),-4.204%
24,c1ccc2[nH]c(C3CCN(Cc4noc(C5CC5)n4)CC3)cc2c1,-4.924%
25,CCc1noc(C(C)N2CCC(C(=O)Nc3cnn(CC)c3)CC2)n1 (stereo not given),11.99%
26,Cn1cc(CN2CC[C@@H]3[C@@H](CO[C@H]3CNC(=O)c3ccco3)C2)cn1.O=C(O)C(F)(F)F.O=C(O)C(F)(F)F,86.49%
27,CC(=O)N1N=C(c2ccccc2)OC1C(=O)NCCOc1ccccc1 (stereo not given),130.7%
28,Cc1cccc(Nc2cc(C)nc(C3CCCCN3CC(N)=O)n2)n1 (stereo not given),123.2%
29,c1cc(-c2noc(C3CCC3)n2)cc(N2CCCCC2)n1,-13.71%
30,CC(=O)CC(C)(C)NC(=O)CCN(C)Cc1ccc(Cl)s1,13.53%
